High-throughput results: PubChem BioAssay, National Center for Advancing Translational Sciences (NCATS)
KDM4E inh: JMJD2E (human) inhibition. 230,000 tested, 1.6% active. B2RXH2. JMJD2E catalytic domain, FDH-coupled NADH fluorescence (FDH is formaldehyde dehydrogenase). Potency, µM (top dose mostly 57.1 µM), for the others: top-dose activity change, negative = inhibition, most hits filed as inhibitors. AID 2147;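 further: 0% = wells with enzyme and -100% = buffer wells without enzyme; nearly all actives have a fitted effect of over 50% in size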
Target sequence (B2RXH2 1-337 limits assumed): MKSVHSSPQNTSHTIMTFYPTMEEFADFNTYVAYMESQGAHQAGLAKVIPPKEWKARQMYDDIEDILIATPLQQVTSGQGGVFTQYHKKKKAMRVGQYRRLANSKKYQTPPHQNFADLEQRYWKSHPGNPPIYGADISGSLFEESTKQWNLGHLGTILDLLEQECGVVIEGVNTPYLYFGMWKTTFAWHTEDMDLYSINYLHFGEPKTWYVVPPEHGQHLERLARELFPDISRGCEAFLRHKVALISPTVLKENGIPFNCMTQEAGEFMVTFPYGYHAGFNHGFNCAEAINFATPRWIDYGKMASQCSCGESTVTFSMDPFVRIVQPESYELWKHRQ
HTT aggregate: reduces HttQ103-GFP aggregates in PC12 cells; PC12 HttQ103-GFP aggregates, Acumen cytometry, 40 h; Potency, µM (highest dose often 46.1 µM), for the others: at the top dose activity change, negative = inhibition, most hits filed as inhibitors; 220,000 tested, 1.1% active; AID 1688; active means well fitted curve in the direction sought with a large enough effect; inconclusive means small, poorly fitted or top-dose-only effect, or another doubt; inactive means no such curve, though single readings can be large; an effect the other way counts as inactive or inconclusive; further: on the % scale 0 is the no-effect control and ±100 the full control effect; nearly all actives have a fitted effect of over 60% in size
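PC12/HTTQ103-GFP, ecdysone-inducible; teb 100 nM; cpd qHTS titration; GFP aggregates read on laser cytometer, Ex 488/Em 500-530 nm.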
ALDH1A1 inh: inhibitors of human aldehyde dehydrogenase 1A1; Potency, µM (top dose mostly 75.3 µM), for the others: at the top dose activity, negative = inhibition, actives largely listed as inhibitors; 220,000 tested, 7.3% active; AID 1030; Purified ALDH1A1, NADH fluorescence, propionaldehyde substrate; P00352;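 further: plate controls were no enzyme wells and a reference inhibitor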
HPGD block: HPGD (human) dehydrogenase inhibition; Potency, µM, for inactives: at the highest dose activity change, negative = inhibition, hits mostly inhibitors; 150,000 tested, 4.3% active; purified HPGD, NADH fluorescence kinetic, PGE2 substrate; P15428; further: on the % scale 0 is the no-effect control and ±100 the full control effect
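NADH formation kinetics: reaction with 30 uM PGE2 and 1 mM NAD+ (final), 20 nM enzyme, Tris-HCl pH 8 with Tween 20, after 15 min compound preincubation at room temperature. Fluorescence change, last versus first of five reads.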
Lamin A splicing: LMNA splicing modulation | HeLa LMNA splicing GFP/RFP minigene ratio, 48 h | Potency, µM (series often up to 46.1 µM), for the others: top-dose ratio change, negative = inhibition, usual class: inhibitors | 200,000 tested, 0.01% active; active means well fitted inhibition curve with a large enough effect in the signal ratio, with a control signal flat, not every such curve was filed as active; inconclusive means small, poorly fitted or top-dose-only effect, or effect the other way, or a change in a side signal; the % refers to the signal ratio; further: on the % scale 0 is the no-effect control and ±100 the full control effect
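S3 HeLa cells stably expressing lamin A-EGFP splicing minigene plus DsRed2, 600 cells/well, 48 h compound exposure at 37C. Laser-scanning cytometry; analysed as GFP (500-530 nm)/RFP (575-640 nm) total intensity ratio; 0.5% DMSO vehicle.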
HTT ATP protect: Huntington cell model cytoprotection by ATP luminescence. Potency, µM (titrated, usually from 56.4 µM), without a hit: cytoprotection (ATP increase), hits mostly activators. 230,000 tested, 0.14% active. PC12 HTT-Q103 induced, cytoprotection, ATP luminescence, 40 h; active means well fitted curve in the direction sought with a large enough effect; inconclusive means small, poorly fitted or top-dose-only effect, or another doubt; inactive means no such curve, though single readings can be large; an effect the other way counts as inactive or inconclusive; further: % of control where 0% means no effect; nearly all actives have a fitted effect of over 45% in size
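Huntington model: PC12 line, ecdysone-inducible HTTQ103 exon1–GFP, tebufenozide 100 nM. Test articles in a dose series. Endpoint luminescence from cellular ATP.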
* marks the source's active call; other numbers are inactive results; ? = inconclusive; nt = no result shown; [ ] = another dose, or the depositor's remark. In the library only some 9.2% were active in any assay of this set; here they are far more common. Unless noted, the call rests on the fitted dose curve; in most records, active means well fitted inhibition curve with a large enough effect (not every such curve was filed as active); inconclusive means small, poorly fitted or top-dose-only effect, or another doubt; inactive means no such curve, though single readings can be large or run the other way. Potency means the concentration at half of the fitted maximal effect.

SMILES | KDM4E inh | HTT aggregate | ALDH1A1 inh | HPGD block | Lamin A splicing | HTT ATP protect
CCN(CC)S(=O)(=O)c1ccc(OC)c(-n2cnnn2)c1 | ? | 6%[9.22 µM] | 7.9µM* | nt | 9%[46 µM] | 28%[10 µM]
COc1cc(OC)nc(/N=C/NO)n1 | 3% | -3%[9.22 µM] | 11% | nt | nt | 5%[10 µM]
CN(CCCNC(=O)C1CCCN(S(=O)(=O)c2cnc[nH]2)C1)c1ccccc1 (centres undefined) | 3% | 25% | ? | -10% | 3% | 8%
COc1ccc(N=C2S/C(=C\c3ccc(C)o3)C(=O)N2CC(C)C)cc1 | -16% | -4%[9.22 µM] | 8.9µM* | -26% | 2% | 30%
O=[N+]([O-])c1ccccc1/C=N/NC1=NCCCCC1 | 4% | 14% | ? | -18% | 6% | 13%[10 µM]
COC(=O)c1cc(O)c(O)c(O)c1 | 16µM* | -4% | -12% | 2% | ? | nt
CCOCC(=O)N1CCN(c2cccc(Cl)c2)CC1 | -1% | 4%[9.22 µM] | 3.2µM* | nt | nt | -32%
Cc1ccc(S(=O)(=O)Nn2cnnc2)cc1 | 0% | -29%[9.22 µM] | nt | nt | nt | 18%[10 µM]
CC(C)NC(=O)c1sc2nc3c(c(-c4cccs4)c2c1N)CN(C)CC3 | -30% | 14% | -11% | -13% | 2% | -3%
Cc1cccc(NC(=O)CSc2nc(N)c(NC(=O)c3cccs3)c(=O)[nH]2)c1C | 3% | -9% | 0% | 0% | -4% | nt
COc1cccc(C(=O)N(Cc2ccc(N(C)C)cc2)C2CCS(=O)(=O)C2)c1 (centres undefined) | -5% | 3% | 14µM* | -7% | 4% | -16%
Cc1cc(C)c(S(=O)(=O)c2ccccc2C)c(OCC(C)(C)C)n1 | 2% | -28% | 13µM* | -14% | 15% | -9%
CN(C)S(=O)(=O)c1cccc(C(=O)NC2CCCc3ccccc32)c1 (centres undefined) | 5% | -13% | -5% | -1% | -1% | 2%[10 µM]
C[C@@](Cc1ccccc1)(NC(=O)CN)c1ccccc1 | 0% | 9% | -6% | -5% | nt | ?
COc1ccc(-c2nc3c(c4c2C[C@H](c2ccccc2)OC4)CN(C(=O)C2CCCCC2)CC3)c(C)c1 | -2%[11.4 µM] | nt | ? | -8% | 10%[9.22 µM] | -7%[10 µM]
O=C(COc1ccc(Cl)cc1Cl)OCC(=O)N1CCCc2ccccc21 | 9% | -3% | 4% | -7% | -15% | -9%[10 µM]
CCN(CC)CCNC(CC(=O)Nc1ccc(Cl)cc1Cl)C(=O)O (centres undefined) | 1% | 1% | 7.1µM* | 6% | 4% | 6%[1.9 µM]
CCOC(=O)c1ccc(NC(=S)N2CCN(CCNC3=CC(=O)CC(C)(C)C3)CC2)cc1 | 5% | 5% | ? | nt | nt | -4%
CCOC(=O)c1sc(NC(=O)c2cccnc2)nc1C | 1% | -5% | -12% | -15% | 13% | -6%
CC1(C)CC(=O)c2sc(NC(=O)C(C)(C)C)nc2C1 | -13% | 2%[9.22 µM] | ? | nt | -9%[46 µM] | -6%[10 µM]
CC1(C)SC2[C@@H](N=CN3CCCCCC3)C(=O)N2[C@H]1C(=O)O (some centres undefined) | nt | 5% | nt | nt | ? | -48%
COc1ccc(-c2cc(C(=O)NCc3cccs3)no2)cc1 | -1% | -1%[9.22 µM] | nt | nt | nt | 5%[10 µM]
N#Cc1c(/N=C\c2ccc(O)c([N+](=O)[O-])c2)sc2c1CCCC2 | ? | -21% | 2.5µM* | nt | nt | -24%
Nc1nc(CSc2n[nH]c(-c3ccccc3)n2)nc(Nc2ccccc2)n1 | -13% | -14% | ? | 13µM* | -10% | -7%
Cc1cccc(NC(=S)NNC(=O)c2cc3c(s2)CCC(C)C3)c1C (centres undefined) | -5% | 11% | 6.3µM* | -24% | ? | nt
CCCc1[nH]nc2c1C(c1cccnc1)C(C#N)=C(N)O2 (centres undefined) | -19% | -2% | 14µM* | -6% | -4% | -34%
